High-throughput results from PubChem.
Mito fusion yeast: qHTS Assay for Small Molecule Inhibitors of Mitochondrial Division or Activators of Mitochondrial Fusion. Potency, µM (highest dose often 46.1 µM), for the others: top-dose growth rescue (activation), hits mostly activators. actives 0.23% (n = 320,000). S. cerevisiae fusion-defective mutant growth rescue, CellTiterGlo 48 h; further: % of control where 0% means no effect; nearly all actives have a fitted effect of over 45% in size
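Growth-rescue viability read-out: after 48 h at the non-permissive 37C in glycerol/ethanol YPEG, yeast mitochondrial fusion mutants are measured by CellTiterGlo luminescence; compounds (23 nl pinned per well) restoring growth score as division inhibitors or fusion activators.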
gsp agonist: qHTS for Agonist of gsp, the Etiologic Mutation Responsible for Fibrous Dysplasia/McCune-Albright Syndrome: qHTS; gsp mutant cells, cAMP HTRF, 30 min; Potency, µM (series often up to 76.9 µM), without a hit: at the highest dose activation (cAMP increase), actives largely listed as activators; actives 0.13% (n = 340,000); AID 624287, 2012; active means well fitted activation curve with a large enough effect; inconclusive means small, poorly fitted or top-dose-only effect, or another doubt; inactive means no such curve, though single readings can be large or run the other way; cell line not stated here;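 further: phosphodiesterase inhibitor Ro 20-1724 added with compounds to block cAMP breakdown; nearly all actives have a fitted effect of over 60% in size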
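Cells in DMEM/10% FBS with G418 were pretreated with compounds in DMSO plus […] (300 uM stock) for 30 min at 37C. cAMP was measured by HTRF (cAMP-d2 plus anti-cAMP antibody-K) after 30 min at room temperature.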
FUS yeast rescue: qHTS for Suppressors of FUS Proteinopathy: Primary screen using FUS-linked yeast assay; actives 0.24% (n = 390,000); AID 1347120, 2019; Potency, µM (series often up to 76.6 µM), usual class: activators; S. cerevisiae FUS-expressing, growth rescue, OD600, 24 h;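 further: plate controls were DMSO vehicle for no effect and reference control for full effect; nearly all actives have a fitted effect of over 55% in size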
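Steps: raffinose overnight preculture; dilution to OD 0.005 in 2% galactose minimal medium; compound addition (concentration series); 24hr at 30C, 99% humidity; absorbance read at 600 nm.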
gsp antag: qHTS for Antagonists of gsp, the Etiologic Mutation Responsible for Fibrous Dysplasia/McCune-Albright Syndrome: qHTS. gsp-mutant cells, cAMP HTRF, 30 min. Potency, µM (series often up to 76.9 µM), for the others: top-dose activity change, negative = inhibition, hits mostly inhibitors. actives 0.4% (n = 340,000). AID 624288, 2012; calls by dose curve; cell line not stated here;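 further: intracellular cAMP measured with PDE inhibitor Ro 20-1724 present during compound exposure; on the % scale 0 is the no-effect control and ±100 the full control effect; nearly all actives have a fitted effect of over 65% in size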
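HTRF cAMP read-out (cAMP-d2 plus anti-cAMP antibody-K in lysis buffer, 30 min RT). Before lysis, cells are exposed to compounds with […] for 30 min at 37C in DPBS containing Ca/Mg, BSA and Tween 20.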
12-LOX inh: Primary qHTS assay for inhibitors of human arachidonate 12S-lipoxygenase (ALOX12): Round 2; purified 12hLO, xylenol orange hydroperoxide absorbance; Potency, µM (series often up to 108 µM), inactives show at the top dose activity change, negative = inhibition, most hits filed as inhibitors; Polyunsaturated fatty acid lipoxygenase ALOX12 (Homo sapiens), P18054; actives 1.1% (n = 580,000); AID 1671190, 2021; further: on the % scale 0 is the no-effect control and ±100 the full control effect
Target sequence (P18054 whole entry, looked up): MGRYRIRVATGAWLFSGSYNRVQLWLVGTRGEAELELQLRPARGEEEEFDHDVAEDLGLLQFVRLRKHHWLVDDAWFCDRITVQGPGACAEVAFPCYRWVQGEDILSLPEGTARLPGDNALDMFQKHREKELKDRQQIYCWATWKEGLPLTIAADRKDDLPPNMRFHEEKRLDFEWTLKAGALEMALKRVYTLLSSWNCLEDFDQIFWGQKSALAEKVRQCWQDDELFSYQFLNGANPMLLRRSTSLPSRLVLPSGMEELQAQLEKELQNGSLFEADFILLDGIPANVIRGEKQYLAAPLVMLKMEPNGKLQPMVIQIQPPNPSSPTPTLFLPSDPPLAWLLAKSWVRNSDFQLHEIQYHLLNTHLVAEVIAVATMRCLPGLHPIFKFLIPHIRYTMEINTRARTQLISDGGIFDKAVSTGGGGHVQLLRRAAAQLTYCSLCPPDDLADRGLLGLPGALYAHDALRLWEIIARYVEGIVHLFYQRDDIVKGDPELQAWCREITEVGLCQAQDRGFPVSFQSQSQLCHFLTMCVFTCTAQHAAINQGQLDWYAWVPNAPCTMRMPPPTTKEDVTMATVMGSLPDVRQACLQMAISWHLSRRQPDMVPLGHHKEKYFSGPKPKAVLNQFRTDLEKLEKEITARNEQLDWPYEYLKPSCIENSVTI
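Purified human 12hLO at 150 nM in 25 mM Hepes, 0.01% Triton X-100, pH 7.0, preincubated 15 min at room temperature with compound. Reaction started with 40 uM arachidonic acid, 30 min at room temperature. Hydroperoxide measured by Fe-xylenol orange, 573/405 nm absorbance ratio.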
* = called active by the depositor; i = inactive; ? = inconclusive; / = not tested or not shown; [ ] = dose if it differs, or a comment. Hits are enriched below; roughly 1.6% of the tested compounds scored in any of these assays. Unless noted, the call rests on the fitted dose curve; in most records, active means well fitted curve in the direction sought with a large enough effect; inconclusive means small, poorly fitted or top-dose-only effect, or another doubt; inactive means no such curve, though single readings can be large; an effect the other way counts as inactive or inconclusive. Potency means the concentration at half of the fitted maximal effect.

SMILES	Mito fusion yeast	gsp agonist	FUS yeast rescue	gsp antag	12-LOX inh
Clc1cccc(CNCCc2c[nH]c3ccccc23)c1	-12.3%	8.2%[15.4 µM]	i	13.2%	4.47µM*
CN1CCN(c2ncnc3ccc(Br)cc23)CC1	-4.6%	?	i	20.7%	0.7%
CN1c2ccc([N+](=O)[O-])cc2CC2(C(=O)NC(=O)N(c3ccc(Br)cc3)C2=O)C1c1ccccc1 (stereo not drawn)	18.0%	17.3%	17.8µM*	-5.4%	-25.9%
Cc1cc(C[C@@H]2COC[C@@H]2NC(=O)c2cn(C)c3ccccc23)on1	/	/	/	/	-11.4%
CCCCOc1ccc(C(C)=O)cc1Cc1c(O)[nH]c(=S)[nH]c1=O	0.0%	18.9%	i	4.0%	12.7%
CC(=O)c1cccc(NC(=O)OC[C@H]2C[C@@H]3CCN2C[C@@H]3c2cc(C3CCCC3)nc(C)n2)c1	/	/	/	/	-2.2%
Cc1ccc2c(C)c3ccc4ccccc4c3c[n+]2c1	/	?	/	50.1µM*	-15.0%
CCN1CCN(S(=O)(=O)c2ccc(Cl)c(C(=O)Nc3ccc(C(=O)N(CC)CC)cc3)c2)CC1	-0.3%	13.0%	i	10.0%	20µM*
Cc1nc(-c2ccc(N(C)C)cc2)cc([C@H]2CN3CC[C@H]2C[C@@H]3CNC(=O)NC(C)C)n1	/	/	/	/	7.7%[176 µM]
CC1CCN(C[C@H]2CN3CC[C@H]2C[C@@H]3CNC(=O)Nc2ccsc2)CC1	/	/	/	/	75.7%[176 µM]
CN1CCC(N(C)c2ncnc3ccc(Br)cc23)CC1	4.7%	31.6µM*	i	-0.2%	0.0%
CN(C)CCC=C1c2ccccc2CCc2ccccc21	-11.2%	/	i	20µM*	-1.7%
Cc1ccc(CNCCc2c[nH]c3ccccc23)c(C)c1	/	/	/	/	12.6µM*
Cc1nc(-c2cccs2)cc([C@H]2CN3CC[C@H]2C[C@@H]3CNC(=O)Nc2cccc(C(F)(F)F)c2)n1	/	/	/	/	-6.0%
COc1ccccc1N1CCN(Cc2ccc3c(c2)OCO3)CC1	/	5.8%[15.4 µM]	i	-4.7%	0.708µM*
CC(C)NC(=O)OC[C@H]1C[C@@H]2CCN1C[C@@H]2c1cc(C2CCCC2)nc(-c2ccncc2)n1	/	/	/	/	28.2µM*
COc1cc(NC(=O)OC[C@H]2C[C@@H]3CCN2C[C@@H]3c2cc(-c3ccc(N(C)C)cc3)nc(C)n2)cc(OC)c1	/	/	/	/	44.7µM*
COc1ccccc1N1CCN(Cc2ccccc2)CC1	-0.5%	1.9%	i	6.1%	?
COc1ccc(N2C(=O)NC(=O)/C(=C/c3cccc(OC(=O)c4cccs4)c3)C2=O)cc1Cl	-3.4%	0.1%	/	8.5%	35.5µM*
Cc1ccc(N2C(=O)NC(=O)/C(=C\c3ccoc3)C2=O)cc1	0.3%	13.8%	i	-9.8%	?
Nc1ccc(C2(c3ccc(N)cc3)c3ccccc3-c3ccccc32)cc1	25.1µM*	22.6%[15.4 µM]	i	-8.8%	-6.1%
CC(C)c1ccc(N2C(=O)NC(=O)/C(=C/c3cnc(-c4ccccc4)nc3)C2=O)cc1	2.9%	9.8%	/	2.7%	15.8µM*
CCCNC(=O)OC[C@H]1C[C@@H]2CCN1C[C@@H]2c1cc(-c2ccc3ccccc3c2)nn1C	/	/	/	/	4.2%[176 µM]
COc1cc(CN2CCNCC2)cc(OC)c1OC	0.2%	-14.5%	i	9.4%	6.31µM*
COCCCNC(=O)c1c(NC(=O)c2ccco2)n(Cc2ccccc2)c2nc3ccccc3nc12	10.3%	20.3%	i	-10.3%	407.7%
SMILES	Mito fusion yeast	gsp agonist	FUS yeast rescue	gsp antag	12-LOX inh
C#C[C@H]1CN2CC[C@H]1C[C@@H]2CNC(=O)c1ccc(-c2ccccc2)cc1	/	/	/	/	28.4%[176 µM]
Cc1ccc(N2C(=O)NC(=O)/C(=C/c3ccc(OC(=O)c4cccs4)cc3)C2=O)cc1	0.2%	22.7%	i	-8.5%	44.7µM*
Cc1ccccc1CN1CCN(Cc2cccc(F)c2)CC1	/	/	/	/	0.112µM*
CC[C@H]1CN2CC[C@H]1C[C@@H]2CN(Cc1ccc(SC)cc1)Cc1ccc(SC)cc1	/	/	/	/	-24.1%[176 µM]
CN(C)c1ccc(/C=C/C=C2/C(=O)NC(=O)N(c3ccccc3)C2=O)cc1	-17.0%	-17.6%[15.4 µM]	5.62µM*	?	167.3%
COCCNC(=O)[C@H]1CN2CC[C@H]1C[C@@H]2Cn1cc(C2(O)CCCC2)nn1	/	/	/	/	26.0%[176 µM]
CCOc1cncc(/C=C/CCNC)c1	/	/	/	/	17.8µM*
CCOc1ccc(CNCCc2c[nH]c3ccccc23)cc1OCC	/	/	/	/	-27.1%
C/C(=C\c1ccc2c(c1)OCO2)[N+](=O)[O-]	/	/	/	/	14.1µM*
CC(=O)N1C2CCC1CN(C(C)C)C2	/	/	/	/	12.3%[12.5 µM]
O=C(Nc1cccc(C(F)(F)F)c1)OC[C@H]1C[C@@H]2CCN1C[C@@H]2c1cc(C2CCCC2)nc(-c2ccncc2)n1	/	/	/	/	50.1µM*
Cc1ccccc1CN1CCNCC1	-3.0%	0.0%	i	9.2%	?
O=C1NCN(c2ccccc2)C12CCNCC2	-7.5%	9.2%	i	2.7%	-17.7%
Cc1cc(/C=C2\C(=O)NC(=O)N(c3cccc(F)c3)C2=O)c(C)n1-c1ccc(C(=O)O)c(Cl)c1	2.7%	-0.1%	i	8.1%	7.94µM*
COc1ccc(Cc2c(O)[nH]c(=S)[nH]c2=O)cc1	3.2%	10.3%	i	2.6%	28.2µM*
COCCNC(=O)c1c(NC(=O)c2ccc(Br)o2)n(Cc2ccccc2)c2nc3ccccc3nc12	7.08µM*	8.0%	i	-3.1%	1.0%
CNc1ncc(C(=O)N2C[C@H]3COc4ccccc4C[C@@]3(C(=O)O)C2)cn1	/	/	/	/	7.0%
N#Cc1ccc(NC(=O)COC(=O)c2nc(-c3ccccc3)n(-c3ccccc3)n2)cc1Cl	/	/	/	/	-26.8%
CC[C@H]1CN2CC[C@H]1C[C@@H]2CNCc1ccc(-c2ccccc2)cc1	/	/	/	/	-17.3%[176 µM]
COc1ccc(N2C(=O)/C(=C/c3cc(C)n(-c4ccc(C)cn4)c3C)C(=O)NC2=S)c(OC)c1	0.7%	-1.7%	i	-16.2%	35.5µM*
c1ccc2sc(NC3=NCCN3)nc2c1	3.16µM*	22.6%	/	9.1%	-8.4%
O=C1NCN(c2ccccc2)C12CCN(CC1COc3ccccc3O1)CC2 (stereo not drawn)	20.6µM*	/	/	/	?
O=C(NCc1ccccc1)[C@H]1CN2CC[C@H]1C[C@@H]2Cn1cc(-c2ccccn2)nn1	/	/	/	/	73.4%[176 µM]
COc1ccc2nc(NC3=NCCN3)sc2c1	?	17.5%[15.4 µM]	i	-2.5%	14.9%
CCn1cc(CN2CCN(C(=O)Cc3c(C)noc3C)CC2)ccc1=O	/	/	/	/	25.5%
CC(=O)c1ccc(NC(=O)OC[C@H]2C[C@@H]3CCN2C[C@@H]3c2cc(C3CCCC3)nc(-c3ccncc3)n2)cc1	/	/	/	/	-29.5%
O=C(NC1CCCCC1)OC[C@H]1C[C@@H]2CCN1C[C@@H]2c1cc(C2CCCC2)nc(-c2ccncc2)n1	/	/	/	/	31.6µM*
